The panel holds about 83,000 compounds, 20% with a hit somewhere; the sample as a whole holds those more often.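 Results are percent growth after 48 hours of single-concentration exposure. 100 means growth as in untreated cells, lower positive values show inhibition; negative values down to -100 show cell death.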 A number with no mark means an inactive call. Activity calls are given as the source filed them. Rule for the calls: active = growth percent below 10; inactive = the rest.
Key:
Experiment in all cases: NCI-60 one-dose screen, 48 h (100 = growth as untreated, 0 = no growth, -100 = all killed)
Details in all cases: 10 µM unless noted
T-47D breast = system: T-47D breast
BT-549 breast = system: BT-549 breast
MDA-MB-435 melanoma = system: MDA-MB-435 melanoma
SW-620 colon = system: SW-620 colon
MCF7 breast = system: MCF7 breast
HCT-116 colon = system: HCT-116 colon
HCC-2998 colon = system: HCC-2998 colon
KM12 colon = system: KM12 colon

Row | Structure (SMILES) | growth (T-47D breast) | growth (BT-549 breast) | growth (MDA-MB-435 melanoma) | growth (SW-620 colon) | growth (MCF7 breast) | growth (HCT-116 colon) | growth (HCC-2998 colon) | growth (KM12 colon)
1 | COc1ccc(/C=N\NC(=O)c2ccc3nc(-c4ccc(Cl)cc4)[nH]c3c2)cc1 | 23.3% | 56.9% | 68.5% | 24.4% | 16.7% | 19% | 51.1% | 17.3%
2 | CN1CCN(Cn2nc(-c3cc(Cl)cc(Cl)c3Cl)oc2=S)CC1 | 98.9% | 94.9% | 88.9% | 100% | 97.5% | 97.5% | 105% | 94.2%
3 | CCOC(=O)c1c(NC(=S)Nc2ccc([N+](=O)[O-])cc2)sc2c1CCCCC2 | 58.9% | 86.3% | 88.2% | 98.8% | 70.1% | 70.5% | 96.8% | 72.2%
4 | Nc1c(C(=O)c2ccc(Cl)cc2)sc(Nc2ccccc2)c1-c1nc2ccccc2s1 | 11.8% | 55.2% | 16.7% | 39.3% | 43.9% | 13.9% | 67.5% | 16.1%
5 | CCOC(=O)c1c(Nc2nc3ccccc3s2)sc2c1CCC(=O)C2 | 37% | 13.5% | 82.6% | 19.4% | 39.3% | 11.4% | 104% | 47.7%
6 | Nc1ncnc2c1N=C(c1ccc([N+](=O)[O-])cc1)CC(c1ccc3c(c1)OCO3)N2 (stereo not drawn) | 93% | 86.6% | 94% | 92% | 72.7% | 83.3% | 53.8% | 89.4%
7 | COc1cc2c(c(OC)c1OC)C(=O)CC(c1cccc(C(=O)Nc3ccc(Br)cc3)c1)O2 (stereo not drawn) | 20.3% | 34% | 30.3% | 85.8% | 42.9% | 46.6% | 92.1% | 62.9%
8 | Cn1ccnc1C(=O)/C=C/c1ccc(CC(=O)Nc2cc(F)c(F)c(F)c2)cc1 | 29.2% | 16.3% | 19.2% | 9% (active) | 10.7% | 5.93% (active) | 4.93% (active) | 9.05% (active)
9 | [2H]C([2H])([2H])Oc1c(F)cccc1/C=C/C(=O)/C=C(O)/C=C/c1cccc(F)c1OC([2H])([2H])[2H] | 83.8% | 97.6% | 94.9% | 109% | 74.5% | 84.1% | 112% | 102%
10 | CC(Cc1cccc2ccccc12)C(N)=O (stereo not drawn) | 105% | 105% | 98.9% | 108% | 93% | 106% | 106% | 110%
11 | CCCCCCCCNc1ncnc2c1ncn2Cc1nnc2c3ccccc3c(Cl)nn12 | 26.5% | 28% | 46% | 56.8% | 41.4% | 31.2% | 76.3% | 65.3%
12 | CN(C)C(=O)OCc1ccc2c(Cl)cc(Cl)c(O)c2n1 | 37.8% | 60.3% | 31.2% | 25.7% | 32.4% | 31.6% | 61.8% | 35.4%
13 | COc1cc(OC)cc(C(=O)Nc2cnc(Nc3ccc(N4CCOCC4)nc3)nc2Oc2ccc(C(F)(F)F)cc2)c1 | 69.9% | 77.5% | 74.9% | 71.2% | 59.1% | 16.1% | 99.9% | 88%
14 | COC(=O)c1ccc(-n2cc(CCCOS(=O)(=O)c3ccc(F)cc3)nn2)cc1 | 97.9% | 101% | 97.3% | 100% | 92.1% | 99.6% | 110% | 100%
15 | O=C(CSc1nc(-c2ccccc2)cn1-c1ccc(Cl)cc1)c1ccc([N+](=O)[O-])cc1 | 71.3% | 86.8% | 83.5% | 73.8% | – | 66.9% | 99.6% | 82.6%
16 | COc1cc(C)cc(-c2c(-c3cc(N4CC(O)C4)nc(-c4cccnc4)n3)cnn2C)c1 | 62.6% | 89.7% | 92% | 101% | – | 96.1% | 92.8% | 84.7%
17 | O=C(Nc1ccc2c(c1)-c1ccccc1C2)C1CC(=O)N(c2ccc3c(c2)OCO3)C1 (stereo not drawn) | 52.8% [50 µM] | 80.3% [50 µM] | 70.7% [50 µM] | 75.2% [50 µM] | – | 36.8% [50 µM] | 81% [50 µM] | 51.2% [50 µM]
18 | Cc1cc(=O)oc2cc(Oc3nc(-c4ccccc4)cn4c(-c5ccccc5)cnc34)ccc12 | 38.5% | 82.6% | 72.1% | 88.3% | – | 39.3% | 81% | 75.5%
19 | c1ccc2cc(Cn3cc[n+](Cc4ccc5ccccc5c4)c3)ccc2c1 | -5.37% (active) | 2.35% (active) | 7.71% (active) | 58% | – | 41% | 26.5% | -1.63% (active)
20 | O=C(Nc1ncc(Cc2ccc(Cl)cc2)s1)C1=NCCCCN1 | 92.5% | 104% | 101% | 103% | – | 100% | 118% | 103%
21 | COc1nc2ccccc2cc1/C=[N+](\[O-])c1ccccc1 | 58.9% | 86.7% | 42.2% | 28.4% | – | 10.2% | 105% | 84%
22 | CCOC(=O)/C(=C/c1ccc([N+](=O)[O-])cc1)C(=O)c1ccccc1 | 41.9% | 6.8% (active) | 28.1% | 6.12% (active) | – | -8.58% (active) | 47.7% | 29.5%
23 | CC/C(=C(/c1ccc(Cl)cc1)c1ccc(OCCN2CCCC2)cc1)c1ccccc1 | 47.6% | 77.8% | 60.2% | 11.8% | – | 29.7% | 97.6% | 37.1%
24 | O=C(O)/C=C\C(=O)Nc1ccc2c(c1)Cc1cc(F)ccc1-2 | 84.6% | 111% | 102% | 110% | – | 92.1% | 97.6% | 101%
25 | CNC(=O)c1cc(Oc2ccc3nc(NC(=O)NC(C)C)sc3c2)ccn1 | 64.3% | 86.5% | 0.517% (active) | 53.2% | – | 57.7% | 79.3% | 39.3%
26 | CC1(C)C2=C(C(=O)N1Cc1ccccc1)C(c1ccco1)N(C(=O)C1CCC1)CCN2 (stereo not drawn) | 90.9% | 106% | 101% | 103% | – | 92.6% | 98.4% | 101%
27 | CCCCCCCCNC(=O)[C@@H](N)CSCOC(C)=O | 96.1% | 111% | 19.1% | 84.6% | – | 92.7% | 101% | 38.1%
